{
  "source": "paper PMC7862700",
  "about": "“An all-to-all approach to the identification of sequence-specific readers for epigenetic DNA modifications on cytosine”",
  "assay_in_all_cases": "DAPPL (digital affinity profiling via proximity ligation, sequencing); 10 mM Tris-HCl pH 7.5, 50 mM NaCl, 1 mM DTT, 4% glycerol, room temperature, 30 min; GST-TFs on glutathione beads, 16-mer random dsDNA library, 0.1% formaldehyde crosslink after washing; high values mean tight binding",
  "details_in_all_cases": "protein: recombinant; tags: N-terminal GST; dsDNA, one strand shown",
  "key": {"FLI1": {"molecular_target": "T1, FLI1 (Homo sapiens, UniProt Q01543 1-452)", "T1 sequence": "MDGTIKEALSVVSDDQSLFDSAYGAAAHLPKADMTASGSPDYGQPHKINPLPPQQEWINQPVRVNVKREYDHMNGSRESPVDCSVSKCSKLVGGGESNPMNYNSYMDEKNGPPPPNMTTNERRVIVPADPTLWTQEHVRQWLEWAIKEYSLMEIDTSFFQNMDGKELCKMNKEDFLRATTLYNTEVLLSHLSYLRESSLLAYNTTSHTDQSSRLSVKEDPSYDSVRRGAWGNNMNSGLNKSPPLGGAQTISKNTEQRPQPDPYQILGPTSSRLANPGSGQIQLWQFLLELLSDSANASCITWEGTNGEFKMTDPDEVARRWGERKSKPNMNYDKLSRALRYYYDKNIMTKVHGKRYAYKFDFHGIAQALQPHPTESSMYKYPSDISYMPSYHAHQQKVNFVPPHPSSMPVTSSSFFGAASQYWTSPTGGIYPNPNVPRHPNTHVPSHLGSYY", "in_short": "(§1)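 A tag-only sample was pooled with DNA-barcoded human transcription factors that had been expressed in yeast as GST fusions and captured on glutathione beads. The pools were incubated for 30 min at room temperature with 200 nmole of a random double-stranded 16-mer DNA library in Tris/NaCl/DTT/glycerol buffer, then washed, crosslinked with 0.1% formaldehyde, proximity-ligated (BsaI/T4 ligase, 1 h, 37 °C), PCR-amplified and sequenced on an Illumina NextSeq500. Binding signal is each hexamer's read frequency for a factor divided by its frequency for the tag-only sample.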"}, "ELK1": {"molecular_target": "T2, ELK1 (Homo sapiens, UniProt P19419 1-428)", "T2 sequence": "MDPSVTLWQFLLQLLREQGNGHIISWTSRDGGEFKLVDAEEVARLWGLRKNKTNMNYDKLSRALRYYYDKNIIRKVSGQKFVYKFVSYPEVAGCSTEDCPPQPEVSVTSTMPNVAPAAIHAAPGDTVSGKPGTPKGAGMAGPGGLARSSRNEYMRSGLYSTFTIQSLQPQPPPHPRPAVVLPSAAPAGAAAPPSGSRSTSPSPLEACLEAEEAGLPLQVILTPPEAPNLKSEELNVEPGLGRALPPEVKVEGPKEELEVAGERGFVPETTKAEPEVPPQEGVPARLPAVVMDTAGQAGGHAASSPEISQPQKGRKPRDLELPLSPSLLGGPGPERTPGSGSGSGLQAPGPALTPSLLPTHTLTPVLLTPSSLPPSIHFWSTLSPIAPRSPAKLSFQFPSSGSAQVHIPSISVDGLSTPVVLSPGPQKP", "in_short": "as §1"}, "GABPA": {"molecular_target": "T3, GABPA (Homo sapiens, UniProt Q06546 1-454)", "T3 sequence": "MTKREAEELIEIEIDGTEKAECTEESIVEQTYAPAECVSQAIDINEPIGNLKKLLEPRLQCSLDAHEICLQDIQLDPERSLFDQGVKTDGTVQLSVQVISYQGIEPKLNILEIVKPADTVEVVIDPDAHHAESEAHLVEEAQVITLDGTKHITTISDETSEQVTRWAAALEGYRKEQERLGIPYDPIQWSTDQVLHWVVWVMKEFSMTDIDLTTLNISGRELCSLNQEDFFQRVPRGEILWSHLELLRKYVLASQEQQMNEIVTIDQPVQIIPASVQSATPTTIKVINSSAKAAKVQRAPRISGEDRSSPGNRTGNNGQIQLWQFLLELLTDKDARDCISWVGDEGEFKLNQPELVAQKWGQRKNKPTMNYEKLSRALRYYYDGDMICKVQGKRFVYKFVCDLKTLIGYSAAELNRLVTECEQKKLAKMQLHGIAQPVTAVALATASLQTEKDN", "in_short": "as §1"}, "ERG": {"molecular_target": "T4, ERG (Homo sapiens, UniProt P11308 1-479)", "T4 sequence": "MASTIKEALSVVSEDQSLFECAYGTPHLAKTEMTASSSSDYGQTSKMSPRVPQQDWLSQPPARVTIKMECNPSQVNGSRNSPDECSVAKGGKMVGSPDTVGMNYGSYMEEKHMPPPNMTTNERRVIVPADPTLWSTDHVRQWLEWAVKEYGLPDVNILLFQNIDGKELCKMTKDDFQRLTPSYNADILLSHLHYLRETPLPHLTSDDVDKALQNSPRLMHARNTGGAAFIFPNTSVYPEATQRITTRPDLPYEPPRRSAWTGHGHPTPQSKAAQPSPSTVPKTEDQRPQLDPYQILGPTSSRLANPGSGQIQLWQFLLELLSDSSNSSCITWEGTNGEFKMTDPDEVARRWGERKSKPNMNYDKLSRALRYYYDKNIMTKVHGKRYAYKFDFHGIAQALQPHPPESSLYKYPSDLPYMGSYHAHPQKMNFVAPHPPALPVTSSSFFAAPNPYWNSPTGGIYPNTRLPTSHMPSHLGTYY", "in_short": "as §1"}, "ELF1": {"molecular_target": "ELF1 (Homo sapiens, UniProt P32519 1-619)", "sequence (P32519 whole entry)": "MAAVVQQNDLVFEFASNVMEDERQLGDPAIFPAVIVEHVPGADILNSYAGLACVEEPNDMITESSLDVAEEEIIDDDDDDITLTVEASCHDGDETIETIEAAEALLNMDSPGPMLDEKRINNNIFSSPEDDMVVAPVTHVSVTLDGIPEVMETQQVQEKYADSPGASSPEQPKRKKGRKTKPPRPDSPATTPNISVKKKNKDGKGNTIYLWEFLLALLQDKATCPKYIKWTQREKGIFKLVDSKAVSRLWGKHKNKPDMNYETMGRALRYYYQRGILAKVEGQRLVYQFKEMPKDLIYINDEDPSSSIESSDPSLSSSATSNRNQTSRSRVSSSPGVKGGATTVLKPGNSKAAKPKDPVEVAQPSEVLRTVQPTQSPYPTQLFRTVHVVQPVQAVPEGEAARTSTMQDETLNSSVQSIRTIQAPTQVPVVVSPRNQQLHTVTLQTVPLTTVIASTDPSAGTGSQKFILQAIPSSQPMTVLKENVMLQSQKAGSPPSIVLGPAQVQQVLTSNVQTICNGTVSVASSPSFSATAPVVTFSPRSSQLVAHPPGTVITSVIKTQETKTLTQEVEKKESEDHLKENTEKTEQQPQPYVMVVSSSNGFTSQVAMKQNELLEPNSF", "in_short": "as §1"}, "EHF": {"molecular_target": "T5, EHF (Homo sapiens, UniProt Q9NZC4 1-300)", "T5 sequence": "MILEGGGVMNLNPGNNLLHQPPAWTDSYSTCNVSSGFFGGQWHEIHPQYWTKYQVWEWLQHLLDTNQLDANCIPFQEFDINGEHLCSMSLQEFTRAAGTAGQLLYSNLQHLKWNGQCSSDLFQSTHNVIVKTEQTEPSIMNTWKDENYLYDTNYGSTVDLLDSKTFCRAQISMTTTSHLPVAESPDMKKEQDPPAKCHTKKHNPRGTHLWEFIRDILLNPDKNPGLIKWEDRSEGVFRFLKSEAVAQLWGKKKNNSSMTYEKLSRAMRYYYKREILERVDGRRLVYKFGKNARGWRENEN", "in_short": "as §1"}, "SPI1": {"molecular_target": "SPI1 (Homo sapiens, UniProt P17947 1-270)", "in_short": "as §1"}, "SPIB": {"molecular_target": "SPIB (Homo sapiens, UniProt Q01892 1-262)", "sequence (Q01892 whole entry)": "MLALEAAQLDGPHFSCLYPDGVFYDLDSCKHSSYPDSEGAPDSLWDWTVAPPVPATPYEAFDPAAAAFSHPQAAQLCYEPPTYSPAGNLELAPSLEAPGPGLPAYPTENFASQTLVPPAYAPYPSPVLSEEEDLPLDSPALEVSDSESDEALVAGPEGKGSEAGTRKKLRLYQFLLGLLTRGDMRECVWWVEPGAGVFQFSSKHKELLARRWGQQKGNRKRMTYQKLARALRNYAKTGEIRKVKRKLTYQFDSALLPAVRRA", "in_short": "as §1"}, "ELK3": {"molecular_target": "T6, ELK3 (Homo sapiens, UniProt P41970 1-407)", "T6 sequence": "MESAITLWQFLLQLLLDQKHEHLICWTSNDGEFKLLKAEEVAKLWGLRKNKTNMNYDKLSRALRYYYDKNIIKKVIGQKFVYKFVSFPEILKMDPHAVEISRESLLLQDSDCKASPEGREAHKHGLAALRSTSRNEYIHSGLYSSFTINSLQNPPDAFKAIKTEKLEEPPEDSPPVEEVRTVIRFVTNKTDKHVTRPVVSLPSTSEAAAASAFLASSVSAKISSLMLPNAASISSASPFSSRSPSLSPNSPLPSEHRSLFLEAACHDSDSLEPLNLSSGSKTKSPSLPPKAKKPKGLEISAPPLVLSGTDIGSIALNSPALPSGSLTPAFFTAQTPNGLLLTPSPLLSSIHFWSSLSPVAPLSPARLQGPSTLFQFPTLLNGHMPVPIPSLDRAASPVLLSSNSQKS", "in_short": "as §1"}},
  "data": [
    {"sequence": "ATTCAC", "values": [
      {"measurement": "binding signal", "setting": "FLI1", "value": "1.23 fold enrichment (6-mer frequency, TF over GST control)"},
      {"measurement": "binding signal", "setting": "ELK1", "value": "1.2 fold enrichment (6-mer frequency, TF over GST control)"},
      {"measurement": "binding signal", "setting": "GABPA", "value": "1.22 fold enrichment (6-mer frequency, TF over GST control)"},
      {"measurement": "binding signal", "setting": "ERG", "value": "1.27 fold enrichment (6-mer frequency, TF over GST control)"},
      {"measurement": "binding signal", "setting": "ELF1", "value": "1.34 fold enrichment (6-mer frequency, TF over GST control)"},
      {"measurement": "binding signal", "setting": "EHF", "value": "1.2 fold enrichment (6-mer frequency, TF over GST control)"},
      {"measurement": "binding signal", "setting": "SPI1", "value": "1.16 fold enrichment (6-mer frequency, TF over GST control)"},
      {"measurement": "binding signal", "setting": "SPIB", "value": "1.2 fold enrichment (6-mer frequency, TF over GST control)"},
      {"measurement": "binding signal", "setting": "ELK3", "value": "1.35 fold enrichment (6-mer frequency, TF over GST control)"}
    ]}
  ]
}
